Measurements reported in PubChem BioAssay AID1159580 (chemical genetic matrix, 2015).
Hit rate of the full screen: of about 5,500 compounds, about 2,000 (36%) were called active. Roughly 18% stayed inconclusive and do not appear here. Rule as the data show it: active = normalized growth mostly below about 0.91 (no sharp cut-off); inconclusive = no clear call, values can overlap the other calls; inactive = mostly above about 0.92. Some of the results follow.

Experiment: chemical genetic growth profiling, strain panel (AID 1159580);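 also: tested at 20 µM; growth read once vehicle control cultures reached saturation at 30 °C; 1 = growth at the plate median or of vehicle wells; lower values mean less growth of the strain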
Conditions: growth OD

Measured: normalized growth

CCCN(CCC)c1c([N+](=O)[O-])cc(C(F)(F)F)cc1[N+](=O)[O-]
inactive: S. cerevisiae deletion strains, locus YJR075W, strain HOC1, active compounds read low 0.994 | S. cerevisiae deletion strains, locus YKL009W, strain mrt4, active compounds read low 1.03 | S. cerevisiae deletion strains, locus YKL068W, active compounds read low 1.01 | S. cerevisiae deletion strains, locus YKL085W, strain MDH1 (second series), active compounds read low 1 | S. cerevisiae deletion strains, locus YKL085W, strain MDH1, active compounds read low 1 | S. cerevisiae deletion strains, locus YKL160W, strain elf1, active compounds read low 1 | S. cerevisiae deletion strains, locus YKL190W, strain CNB1, active compounds read low 1.01 | S. cerevisiae deletion strains, locus YKR001C, strain vps1, active compounds read low 1.03 | S. cerevisiae deletion strains, locus YKR026C, strain gcn3, active compounds read low 0.97 | S. cerevisiae deletion strains, locus YKR091W, strain srl3, active compounds read low 0.999 | S. cerevisiae deletion strains, locus YLL001W, strain dnm1, active compounds read low 0.999 | S. cerevisiae deletion strains, locus YLL026W, active compounds read low 0.999 | S. cerevisiae deletion strains, locus YLL041C, strain sdh2, active compounds read low 1 | S. cerevisiae deletion strains, locus YLR027C, strain aat2, active compounds read low 1.01 | S. cerevisiae deletion strains, locus YLR039C, strain RIC1, active compounds read low 0.99 | S. cerevisiae deletion strains, locus YLR058C, strain SHM2, active compounds read low 1 | S. cerevisiae deletion strains, locus YLR102C, strain apc9, active compounds read low 1.01 | S. cerevisiae deletion strains, locus YLR113W, strain HOG1, active compounds read low 1.02 | S. cerevisiae deletion strains, locus YLR221C, strain rsa3, active compounds read low 1 | S. cerevisiae deletion strains, locus YLR258W, strain gsy2, active compounds read low 0.984 | S. cerevisiae deletion strains, locus YLR262C, strain YPT6 (second series), active compounds read low 0.989 | S. cerevisiae deletion strains, locus YLR262C, strain YPT6, active compounds read low 1.04 | S. cerevisiae deletion strains, locus YLR268W, strain sec22, active compounds read low 1.02 | S. cerevisiae deletion strains, locus YLR320W, strain mms22, active compounds read low 1.01 | S. cerevisiae deletion strains, locus YLR330W, strain CHS5, active compounds read low 1.02 | S. cerevisiae deletion strains, locus YLR342W, strain FKS1 (second series), active compounds read low 1.04 | S. cerevisiae deletion strains, locus YLR342W, strain FKS1, active compounds read low 1.04 | S. cerevisiae deletion strains, locus YLR357W, strain rsc2, active compounds read low 1.13 | S. cerevisiae deletion strains, locus YLR370C, strain arc18, active compounds read low 1 | S. cerevisiae deletion strains, locus YLR371W, strain rom2, active compounds read low 1.02 | S. cerevisiae deletion strains, locus YLR384C, strain iki3, active compounds read low 1.02 | S. cerevisiae deletion strains, locus YLR418C, strain cdc73, active compounds read low 1 | S. cerevisiae deletion strains, locus YML016C, strain PPZ1, active compounds read low 0.982 | S. cerevisiae deletion strains, locus YML032C, strain rad52, active compounds read low 1.02 | S. cerevisiae deletion strains, locus YML120C, strain ndi1, active compounds read low 0.985 | S. cerevisiae deletion strains, locus YML124C, strain tub3, active compounds read low 1.02 | S. cerevisiae deletion strains, locus YMR058W, strain fet3, active compounds read low 0.989 | S. cerevisiae deletion strains, locus YMR078C, strain ctf18, active compounds read low 1.02 | S. cerevisiae deletion strains, locus YMR125W, strain sto1, active compounds read low 1.01 | S. cerevisiae deletion strains, locus YMR129W, active compounds read low 1.01 | S. cerevisiae deletion strains, locus YMR205C, strain PFK2, active compounds read low 0.977 | S. cerevisiae deletion strains, locus YMR223W, strain ubp8, active compounds read low 1.01 | S. cerevisiae deletion strains, locus YMR231W, strain pep5, active compounds read low 1.01 | S. cerevisiae deletion strains, locus YMR263W, strain SAP30, active compounds read low 0.984 | S. cerevisiae deletion strains, locus YMR307W, strain GAS1, active compounds read low 0.973 | S. cerevisiae deletion strains, locus YNL067W, strain RPL9B, active compounds read low 1.01 | S. cerevisiae deletion strains, locus YNL071W, strain lat1, active compounds read low 1 | S. cerevisiae deletion strains, locus YNL128W, strain TEP1, active compounds read low 1 | S. cerevisiae deletion strains, locus YNL153C, strain GIM3, active compounds read low 0.995 | S. cerevisiae deletion strains, locus YNL183C, strain NPR1, active compounds read low 0.915 | S. cerevisiae deletion strains, locus YNL209W, strain ssb2, active compounds read low 1.02 | S. cerevisiae deletion strains, locus YNL233W, strain BNI4, active compounds read low 0.981 | S. cerevisiae deletion strains, locus YNL248C, strain rpa49, active compounds read low 1.04 | S. cerevisiae deletion strains, locus YNL250W, strain rad50, active compounds read low 1.01 | S. cerevisiae deletion strains, locus YNL271C, strain bni1, active compounds read low 1.01 | S. cerevisiae deletion strains, locus YNL298W, strain CLA4, active compounds read low 1.02 | S. cerevisiae deletion strains, locus YNL307C, strain MCK1, active compounds read low 1.01 | S. cerevisiae deletion strains, locus YNL322C, strain KRE1 (second series), active compounds read low 1 | S. cerevisiae deletion strains, locus YNL322C, strain KRE1, active compounds read low 1 | S. cerevisiae deletion strains, locus YNR049C, strain mso1, active compounds read low 1.02 | S. cerevisiae deletion strains, locus YNR052C, strain pop2, active compounds read low 1.02 | S. cerevisiae deletion strains, locus YOL006C, strain TOP1, active compounds read low 1.01 | S. cerevisiae deletion strains, locus YOL012C, strain htz1 0.879 | S. cerevisiae deletion strains, locus YOL147C, strain pex11, active compounds read low 1.01 | S. cerevisiae deletion strains, locus YOR001W, strain rrp6, active compounds read low 1.01 | S. cerevisiae deletion strains, locus YOR061W, strain CKA2, active compounds read low 1 | S. cerevisiae deletion strains, locus YOR069W, strain VPS5, active compounds read low 0.998 | S. cerevisiae deletion strains, locus YOR070C, strain gyp1, active compounds read low 0.993 | S. cerevisiae deletion strains, locus YOR080W, strain dia2, active compounds read low 1.01 | S. cerevisiae deletion strains, locus YOR083W, strain WHI5, active compounds read low 1.01 | S. cerevisiae deletion strains, locus YOR106W, strain vam3, active compounds read low 1.02 | S. cerevisiae deletion strains, locus YOR136W, strain idh2, active compounds read low 1.02 | S. cerevisiae deletion strains, locus YOR144C, strain elg1, active compounds read low 1.02 | S. cerevisiae deletion strains, locus YOR184W, strain ser1, active compounds read low 1.02 | S. cerevisiae deletion strains, locus YOR231W, strain MKK1, active compounds read low 0.986 | S. cerevisiae deletion strains, locus YOR265W, strain rbl2, active compounds read low 1.01 | S. cerevisiae deletion strains, locus YOR270C, strain vph1, active compounds read low 0.993 | S. cerevisiae deletion strains, locus YOR290C, strain snf2, active compounds read low 0.987 | S. cerevisiae deletion strains, locus YOR316C, strain cot1, active compounds read low 1.01 | S. cerevisiae deletion strains, locus YPL051W, strain arl3, active compounds read low 1.01 | S. cerevisiae deletion strains, locus YPL055C, strain LGE1, active compounds read low 1.06 | S. cerevisiae deletion strains, locus YPL078C, strain atp4, active compounds read low 0.968 | S. cerevisiae deletion strains, locus YPL106C, strain sse1, active compounds read low 1.05 | S. cerevisiae deletion strains, locus YPL240C, strain hsp82, active compounds read low 0.988 | S. cerevisiae deletion strains, locus YPL241C, strain CIN2, active compounds read low 1.01 | S. cerevisiae deletion strains, locus YPL256C, strain CLN2, active compounds read low 0.961 | S. cerevisiae deletion strains, locus YPR119W, strain clb2, active compounds read low 1.01 | S. cerevisiae deletion strains, locus YPR141C, strain kar3, active compounds read low 1 | S. cerevisiae deletion strains, locus YPR163C, strain tif3, active compounds read low 1.02 | S. cerevisiae deletion strains, locus YPR167C, strain met16, active compounds read low 1.01 | S. cerevisiae deletion strains, strain wtn01, active compounds read low 1.02 | S. cerevisiae strains, strain wild type, active compounds read low 1.01
